The structures appear in SMILES notation. Several values for one entry are separate records, joined by “and”; a condition that tells them apart may be missing. Equal entries are not always repeated. Activity calls are given as the source filed them. Unless noted, calls follow the shape of the dose curve; as a rule, active = well fitted curve in the direction sought with a large enough effect in the repeat runs; inconclusive = weak or mixed curves; inactive = no such curve, though single readings can be large; an effect the other way counts as inactive or inconclusive.

Assay [1] in a line: qHTS assay to identify small molecule antagonists of the thyroid receptor (TR) signaling pathway - cell viability counter screen (AID 743064). Also: nearly all actives have a fitted effect of over 50% in size. Also: potency is read from the fitted curve at half-maximal effect. The essentials: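 GH3.TRE-Luc rat pituitary cells dosed after 4 hr plating, co-stimulated with T3 at 1 nM final, incubated 23.5 h at 37 C. Viability measured in the same wells by CellTiter-Fluor fluorescence after 30 min further at 37 C.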

Assay [2] can be described thus: qHTS assay to identify small molecule antagonists of the thyroid receptor (TR) signaling pathway (AID 743065). Also: nearly all actives have a fitted effect of over 55% in size. Also: potency is read from the fitted curve at half-maximal effect. The essentials:
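GH3.TRE-Luc rat pituitary cells (two TREs driving luciferase) were dosed with compound, then stimulated with 1 nM T3 (final) for 23.5 h at 37 C. ONE-Glo luminescence was the read-out, with CellTiter-Fluor fluorescence as the cytotoxicity counter-screen.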
Background: Quantitative high-throughput screening tests each substance at several concentrations.

For assay [3], the system named is thyroid hormone receptor (rat, GH3 cells). The assay is described as follows: qHTS assay to identify small molecule agonists of the thyroid receptor (TR) signaling pathway (AID 743066; calls by dose curve).
The target of assay [4] is Estrogen receptor (Homo sapiens) (UniProt P03372). As to the kind of experiment: qHTS assay to identify small molecule antagonists of the estrogen receptor alpha (ER-alpha) signaling pathway (AID 743069; active = well fitted curve in the direction sought with a large enough effect in the signal ratio in the repeat runs, not every such curve was filed as active; inconclusive = weak or mixed curves, or effect the other way; inactive = no such curve, though single readings can be large or run the other way; the % refers to the signal ratio). The essentials: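 In this cell-based reporter format, GripTite HEK293 cells harbouring ER-alpha-UAS-bla were grown overnight with 2% charcoal-stripped FBS, dosed with DMSO-dissolved compounds, then challenged with 17beta-estradiol. After 18 hr at 37C, beta-lactamase activity was detected by FRET fluorescence.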

A short description of assay [5]: qHTS assay to identify small molecule antagonists of the estrogen receptor alpha (ER-alpha) signaling pathway - cell viability counter screen (AID 743074; calls by dose curve; also: nearly all actives have a fitted effect of over 45% in size).
Assay [6] deals with Estrogen receptor (Homo sapiens) (UniProt P03372). As to the kind of experiment: qHTS assay to identify small molecule agonists of the estrogen receptor alpha (ER-alpha) signaling pathway (AID 743075; calls by dose curve; also: potency is read from the fitted curve at half-maximal effect).
The target is the same in assay [7]. The assay is described as follows: qHTS assay to identify small molecule agonists of the estrogen receptor alpha (ER-alpha) signaling pathway using the BG1 cell line (AID 743079). Also: nearly all actives have a fitted effect of over 20% in size. Also: potency is read from the fitted curve at half-maximal effect.
Assay [8] in a line: qHTS assay to identify small molecule antagonists of the estrogen receptor alpha (ER-alpha) signaling pathway using the BG1 cell line - cell viability counter screen (AID 743081).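 Also: compound given together with 17beta-estradiol as the ER stimulus; series mostly up to about 70 µM; nearly all actives have a fitted effect of over 45% in size.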
The target of a further assay is Aromatase (Homo sapiens) (UniProt P11511). The assay is described as follows: qHTS assay to identify aromatase inhibitors (AID 743083). Also: series mostly up to about 70 µM; nearly all actives have a fitted effect of over 55% in size.
The nature of assay [9]: qHTS assay to identify aromatase inhibitors - cell viability counter screen (AID 743084).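 Also: cells stimulated with testosterone during compound exposure; nearly all actives have a fitted effect of over 55% in size.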
The nature of assay [10]: qHTS assay to identify small molecule that activate the aryl hydrocarbon receptor (AhR) signaling pathway - cell viability counter screen (AID 743086).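 Also: HepG2 liver cells carrying the AhR DRE luciferase reporter; series mostly up to about 70 µM; nearly all actives have a fitted effect of over 45% in size.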 The procedure, abridged:
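HepG2-AhR-luc (HG2L7.5c1) cells, 4000/well, treated 24 h at 37 C with compound; viability measured as CellTiter-Fluor fluorescence after 30 min in the same wells as the luciferase read.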

Assay [11] deals with Peroxisome proliferator-activated receptor gamma (Homo sapiens) (UniProt P37231). As to the kind of experiment: qHTS assay to identify small molecule antagonists of the peroxisome proliferator-activated receptor gamma (PPARg) signaling pathway (AID 743191; calls by dose curve; also: series mostly up to about 63 µM; nearly all actives have a fitted effect of over 30% in size). The essentials: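 GeneBLAzer PPARg UAS-bla HEK293H cells, 5 h post-plating, exposed to compounds 17 h at 37C. LiveBLAzer B/G FRET substrate added for 1 h at room temperature; beta-lactamase reporter read by fluorescence intensity.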

Assay [12] in a line: qHTS assay to identify small molecule antagonists of the peroxisome proliferator-activated receptor gamma (PPARg) signaling pathway - cell viability counter screen (AID 743194). Also: nearly all actives have a fitted effect of over 55% in size. As to conditions: Potency: co-treated with 50 nM rosiglitazone. The procedure, abridged:
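Cytotoxicity counter screen in PPARg-bla HEK293H cells, same wells as reporter assay. Compounds plus 50 nM rosiglitazone (final) for 17 h at 37 C, then viability read by CellTiter-Glo luminescence.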

Assay [13] can be described thus: qHTS assay for small molecule agonists of the antioxidant response element (ARE) signaling pathway (AID 743202; active = well fitted activation curve with a large enough effect in the signal ratio in the repeat runs, not every such curve was filed as active; inconclusive = weak or mixed curves, or effect the other way; inactive = no such curve, though single readings can be large or run the other way; the % refers to the signal ratio). The essentials: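 HepG2 ARE-bla cells; 16 h treatment at 37 C; FRET-based beta-lactamase fluorescence read after 2 h substrate incubation at room temperature.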
Assay [14] in a line: qHTS assay for small molecule agonists of the antioxidant response element (ARE) signaling pathway - cell viability counter screen (AID 743203; calls by dose curve; also: nearly all actives have a fitted effect of over 55% in size). The essentials: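 ATP content via CellTiter-Glo luminescence served as the viability measure. Cells: ARE-bla HepG2, 2,000 per well. Exposure: 16 hrs, 37C/5% CO2.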
The nature of assay [15]: qHTS assay for small molecule activators of the heat shock response signaling pathway - cell viability counter screen (AID 743209). Also: nearly all actives have a fitted effect of over 50% in size. The essentials: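 Compounds dissolved in DMSO were added to overnight-plated HSE-bla HeLa cells and left 5 h at 37 C. Cell viability was quantified by luminescence using CellTiter-Glo.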
A short description of assay [16]: qHTS assay for small molecule activators of the heat shock response signaling pathway (AID 743210; active = well fitted activation curve with a large enough effect in the signal ratio in the repeat runs, with a control signal flat, not every such curve was filed as active; inconclusive = weak or mixed curves; the % refers to the signal ratio;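 also: HeLa cells with beta-lactamase reporter driven by heat shock elements; series mostly up to about 63 µM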). The procedure, abridged: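 Following overnight attachment, HSE-bla HeLa cells received test compounds for 5 h at 37 C; beta-lactamase activity was then detected via FRET substrate fluorescence.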
Assay [17] in a line: qHTS assay to identify small molecule antagonists of the estrogen receptor alpha (ER-alpha) signaling pathway using the BG1 cell line (AID 743080; calls by dose curve;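 also: BG1 cells stimulated with 17beta-estradiol alongside compound; nearly all actives have a fitted effect of over 25% in size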; also: potency is read from the fitted curve at half-maximal effect). The procedure, abridged:
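BG1Luc4E2, endogenous ER-alpha, 4xERE-luc; 5 d charcoal-stripped FBS, phenol red free; 24 h plating; cpd + 17beta-estradiol 21.5 h, 37 C/5% CO2; CellTiter-Fluor viability 30 min, then ONE-Glo luciferase 30 min RT.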

Assay [18] concerns the target Aryl hydrocarbon receptor (Homo sapiens) (UniProt P35869). As to the kind of experiment: qHTS assay to identify small molecule that activate the aryl hydrocarbon receptor (AhR) signaling pathway (AID 743085).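 Also: HG2L7.5c1 human HepG2 liver cells with stably integrated DRE-driven firefly reporter; series mostly up to about 70 µM; nearly all actives have a fitted effect of over 15% in size.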 The essentials:
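HepG2 cells stably carrying a 20-DRE firefly luciferase reporter (HG2L7.5c1) treated with compound for 24 hr at 37C. Luciferase read by ONE-Glo luminescence, with CellTiter-Fluor viability read first.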

The target in assay [19] is Peroxisome proliferator-activated receptor gamma (Homo sapiens) (UniProt P37231). As to the kind of experiment: qHTS assay to identify small molecule agonists of the peroxisome proliferator-activated receptor gamma (PPARg) signaling pathway (AID 743094; active = well fitted activation curve with a large enough effect in the signal ratio in the repeat runs, not every such curve was filed as active; inconclusive = weak or mixed curves, or effect the other way; inactive = no such curve, though single readings can be large or run the other way; the % refers to the signal ratio). The procedure, abridged: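 Agonism was assessed in a beta-lactamase reporter system, HEK293H cells with a stably integrated UAS-bla construct under PPARg control; the 17 h treatment at 37C preceded a 1 h room-temperature FRET substrate read.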

Aromatase (Homo sapiens), sequence (P11511 whole entry, looked up): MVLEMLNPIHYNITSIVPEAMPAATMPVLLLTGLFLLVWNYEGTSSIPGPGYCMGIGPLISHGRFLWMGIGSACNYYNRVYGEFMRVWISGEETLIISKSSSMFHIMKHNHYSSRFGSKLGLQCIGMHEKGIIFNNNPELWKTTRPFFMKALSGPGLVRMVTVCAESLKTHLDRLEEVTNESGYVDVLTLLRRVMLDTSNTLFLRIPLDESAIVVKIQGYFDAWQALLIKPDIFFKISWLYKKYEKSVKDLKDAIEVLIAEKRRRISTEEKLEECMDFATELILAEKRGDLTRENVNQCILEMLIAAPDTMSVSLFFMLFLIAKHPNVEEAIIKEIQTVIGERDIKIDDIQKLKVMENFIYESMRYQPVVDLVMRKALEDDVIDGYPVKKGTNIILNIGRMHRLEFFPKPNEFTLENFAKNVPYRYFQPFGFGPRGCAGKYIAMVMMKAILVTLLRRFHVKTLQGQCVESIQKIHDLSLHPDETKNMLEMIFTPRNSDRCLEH
Peroxisome proliferator-activated receptor gamma (Homo sapiens), sequence (P37231 whole entry, looked up): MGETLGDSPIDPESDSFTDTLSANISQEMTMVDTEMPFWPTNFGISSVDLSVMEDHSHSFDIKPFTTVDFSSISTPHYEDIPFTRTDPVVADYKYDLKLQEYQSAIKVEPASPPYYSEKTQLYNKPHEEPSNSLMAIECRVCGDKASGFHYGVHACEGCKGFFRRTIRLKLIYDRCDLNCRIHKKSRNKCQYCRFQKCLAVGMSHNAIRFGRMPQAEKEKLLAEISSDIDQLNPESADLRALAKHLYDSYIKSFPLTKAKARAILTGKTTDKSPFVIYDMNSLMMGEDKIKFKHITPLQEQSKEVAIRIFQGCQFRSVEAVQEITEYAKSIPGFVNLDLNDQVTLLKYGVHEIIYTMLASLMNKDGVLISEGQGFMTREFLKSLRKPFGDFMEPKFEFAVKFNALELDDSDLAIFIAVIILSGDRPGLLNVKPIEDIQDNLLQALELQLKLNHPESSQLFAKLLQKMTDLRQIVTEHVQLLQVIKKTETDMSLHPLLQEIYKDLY
Estrogen receptor (Homo sapiens), sequence (P03372 whole entry, looked up): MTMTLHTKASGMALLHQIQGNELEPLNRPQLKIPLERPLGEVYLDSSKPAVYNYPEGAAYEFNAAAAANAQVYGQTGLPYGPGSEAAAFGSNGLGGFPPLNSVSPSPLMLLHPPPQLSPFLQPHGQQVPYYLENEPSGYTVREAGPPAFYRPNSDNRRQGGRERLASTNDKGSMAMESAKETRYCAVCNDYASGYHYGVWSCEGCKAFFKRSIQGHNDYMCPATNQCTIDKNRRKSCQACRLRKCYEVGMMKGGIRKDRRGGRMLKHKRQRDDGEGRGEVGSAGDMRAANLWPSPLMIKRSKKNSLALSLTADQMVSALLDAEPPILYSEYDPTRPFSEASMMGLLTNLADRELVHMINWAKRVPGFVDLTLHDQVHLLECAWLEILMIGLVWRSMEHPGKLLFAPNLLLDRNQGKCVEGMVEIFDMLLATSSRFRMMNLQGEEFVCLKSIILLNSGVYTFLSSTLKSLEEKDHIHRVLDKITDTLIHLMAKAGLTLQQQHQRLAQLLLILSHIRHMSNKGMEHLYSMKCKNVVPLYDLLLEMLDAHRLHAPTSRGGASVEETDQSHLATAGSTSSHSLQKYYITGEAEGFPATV
Aryl hydrocarbon receptor (Homo sapiens), sequence (P35869 whole entry, looked up): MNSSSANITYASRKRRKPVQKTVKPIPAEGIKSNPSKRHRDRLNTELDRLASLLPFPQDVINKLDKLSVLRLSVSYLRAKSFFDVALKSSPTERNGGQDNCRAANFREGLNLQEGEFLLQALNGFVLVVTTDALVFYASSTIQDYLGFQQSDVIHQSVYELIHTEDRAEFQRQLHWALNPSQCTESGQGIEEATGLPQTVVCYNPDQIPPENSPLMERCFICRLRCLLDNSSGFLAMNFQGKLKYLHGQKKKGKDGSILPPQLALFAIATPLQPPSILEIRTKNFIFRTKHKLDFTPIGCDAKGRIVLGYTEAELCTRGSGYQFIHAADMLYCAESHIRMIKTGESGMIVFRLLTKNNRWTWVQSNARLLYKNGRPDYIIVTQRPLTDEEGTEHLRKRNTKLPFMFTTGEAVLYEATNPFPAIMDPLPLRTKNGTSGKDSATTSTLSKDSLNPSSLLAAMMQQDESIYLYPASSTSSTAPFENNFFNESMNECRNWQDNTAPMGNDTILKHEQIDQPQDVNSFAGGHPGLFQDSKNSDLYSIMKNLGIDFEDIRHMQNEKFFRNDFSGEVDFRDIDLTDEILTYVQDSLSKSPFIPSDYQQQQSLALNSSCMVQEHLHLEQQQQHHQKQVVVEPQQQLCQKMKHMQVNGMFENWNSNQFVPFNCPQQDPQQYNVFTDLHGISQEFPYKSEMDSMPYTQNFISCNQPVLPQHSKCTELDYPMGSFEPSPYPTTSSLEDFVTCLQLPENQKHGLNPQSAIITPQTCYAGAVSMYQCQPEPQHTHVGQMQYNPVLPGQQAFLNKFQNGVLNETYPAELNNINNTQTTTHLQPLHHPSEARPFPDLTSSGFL

Regarding `CCC(C)Cl` (stereo not drawn), the Potency result in [1], in [2], in [3], in [4], in [5] and in [6] was “inactive” each time. The Potency entry (in [7]; in assay [8]; with Aromatase (Homo sapiens); in assay [9]; in [10]; in assay [11]) was “inactive” each time. The Potency entry in assay [12], in [13], in [14], in assay [15] and in assay [16] was “inactive” in each case.

For `SCc1ccccc1`, the Potency result in assay [1], in [2], in [3], in assay [5], in assay [6] and in assay [17] was “inactive” each time. The Potency entry (in assay [8]; with Aromatase (Homo sapiens); in [9]; in assay [18]; in [10]; in [19]) was “inactive” throughout. Further, the Potency entry in assay [12], in assay [13], in [14], in [15] and in [16] was “inactive” each time. The Potency in assay [7] was 62.9 µM (active).

With `CCC[N+](CCC)(CCC)CCC`, the Potency result in [1], in [2], in assay [3], in [4], in assay [5] and in [6] was “inactive” throughout. For the same compound, the Potency entry (in assay [7]; in assay [8]; in the assay with Aromatase (Homo sapiens); in assay [9]; in assay [10]; in assay [19]) was “inactive” in each case. The Potency entry in [11], in assay [12], in assay [13], in [14] and in [15] was “inactive” in each case.

Regarding `C#C[C@]1(O)CC[C@H]2[C@@H]3CCC4=CC(=O)CCC4=C3C=C[C@@]21CC`, the Potency entry (in [1]; in assay [3]; in [5]; in assay [8]; with Aromatase (Homo sapiens); in assay [9]) was “inactive” each time. In addition, the Potency result in [18], in assay [10], in assay [12], in [14], in assay [15] and in assay [16] was “inactive” throughout. Besides, the Potency in [2] is 23.7 µM (active); in assay [6] it was 0.213 µM [inconclusive] (active); in [7] it was 0.0422 µM (active); in [17] it was 23.7 µM (active).

With `CCCBr`, the Potency entry in [1], in [2], in [3], in [5], in assay [6] and in [7] was “inactive” each time. Besides, the Potency entry (in assay [17]; in assay [8]; with Aromatase (Homo sapiens); in [9]; in [10]; in assay [19]) was “inactive” each time. Besides, the Potency result in assay [12], in assay [13], in assay [14], in assay [15] and in [16] was “inactive” in each case.

Regarding `CCCCC(CC)COC(=O)c1c(Br)c(Br)c(Br)c(Br)c1C(=O)OCC(CC)CCCC` (stereo not drawn), the Potency entry in [1], in [2], in [3], in assay [4], in [6] and in assay [7] was “inactive” each time. The Potency entry (in [17]; in assay [8]; in the assay with Aromatase (Homo sapiens); in assay [9]; in [18]; in assay [10]) was “inactive” throughout. For the same compound, the Potency entry in assay [12], in assay [13], in assay [14], in [15] and in assay [16] was “inactive” throughout.

For the compound `COc1cc(CC(C)N)c(OC)cc1Br` (stereo not drawn), the Potency was 35.5 µM (active) and 23.7 µM (active) in assay [1]; 35.5 µM (active) and 23.7 µM (active) in assay [2]. In addition, the Potency entry in [3], in assay [4], in [5], in [6], in assay [7] and in [8] was “inactive” throughout. Moreover, the Potency result (with Aromatase (Homo sapiens); in assay [9]; in [10]; in assay [12]; in assay [14]; in assay [15]) was “inactive” throughout. Moreover, in [16], the Potency result was “inactive”.

In the case of `CC(C)(c1ccccc1)c1cc(-n2nc3ccccc3n2)c(O)c(C(C)(C)c2ccccc2)c1`, the Potency entry in assay [1], in assay [2], in [3], in assay [5], in assay [6] and in assay [7] was “inactive” in each case. Moreover, the Potency result (in assay [8]; with Aromatase (Homo sapiens); in [9]; in assay [18]; in assay [10]; in assay [19]) was “inactive” each time. Further, the Potency entry in assay [13], in assay [14], in assay [15] and in assay [16] was “inactive” throughout.

For the origin of these results see PubChem BioAssay (Tox21).
